Records with an inconclusive call do not appear. Values without a mark were called inactive. Activity calls are given as the source filed them. Calls follow the shape of the full dose curve; tested in HEK293 reporter line.
% is scaled to controls: 0 for no effect and ±100 for the full control effect; potency is read from the fitted curve at half-maximal effect.

This assay can be described thus: qHTS for Inhibitors of the Functional Ribonucleoprotein Complex (vRNP) of Lassa (LASV) Arenavirus: Viability assay - alamar blue signal for LASV Primary Screen (AID 1347083). Also: nearly all actives have a fitted effect of over 80% in size. The note with it: cell viability, alamar blue fluorescence (LASV minigenome counter-screen); series mostly up to 57.5 µM; activity change, negative = reduced viability: at the top concentration. On the technique in general: In qHTS, concentration-response curves come from the screen itself.
With `COCCOCCOCCOCCOC`, the “activity change, negative = reduced viability” value is 15.8% [at 115 µM]. In the case of `COc1cc2oc(=O)ccc2cc1[C@H](O)[C@@H](O)C(C)(C)O`, the “activity change, negative = reduced viability” value was 30.8%. As for `COc1ccc(C[C@H]2c3cc(O)c(OC)cc3CC[N+]2(C)[O-])cc1O` (stereo not given in full), the “activity change, negative = reduced viability” value was -16.9%. For the compound `O=C(Nc1ncc(SCCN2CCCC2)s1)[C@]1(c2ccc(S(=O)(=O)C3CC3)cc2)C[C@@H]1C1CCCCC1`, the “activity change, negative = reduced viability” value is -7.34%. `CC(C)c1noc(N2CCC(COc3ccc(-c4ccc(S(C)(=O)=O)cc4)nc3)CC2)n1`: the “activity change, negative = reduced viability” value was 4.04%. In the case of `COc1cc(C(=O)O)ccc1O`, the “activity change, negative = reduced viability” value is 0.18%.

In the case of `CC(=O)C1CCC2C3CCC4=CC(=O)C=CC4(C)C3CCC12C` (stereo not given), the “activity change, negative = reduced viability” value is 6.03%. On the same count and under the same terms, with `O=C(O)[C@@H]1Cc2c([nH]c3ccccc23)C2CCC(=O)N21` (stereo not given in full) the figure was 18.3%; with `C=C1C2C[C@H](O)C(C)(C)[C@@]2(O)[C@H](O)C[C@]23C[C@@](C)(O)[C@H](CC[C@H]12)[C@H]3O` (stereo not given in full), 8.58%. As to `CN1CC(=O)N2C(Cc3c([nH]c4ccccc34)[C@H]2c2ccc3c(c2)OCO3)C1=O` (stereo not given in full), the “activity change, negative = reduced viability” value is -8.24%.

Take `CC1CC(C)C(=O)C1=O` (stereo not given): the “activity change, negative = reduced viability” value is 17.5% [at 115 µM]. Same read-out and setting: then `COC1[C@@H](OC)C[C@H](C)[C@@H](OC)C2=CC(=O)C=C(NC(=O)/C(C)=C/C=C\[C@H](OC)[C@@H](OC(N)=O)/C(C)=C/[C@@H]1C)C2=O` (stereo not given in full), with 7.34% [at 5.82 µM]; and `COc1ccc(CC(=O)c2ccc(OC3OC(CO)C(O)C(O)C3O)cc2O)cc1` (stereo not given), with 11.1%; and `COc1c2c(c(OC)c3c1c(=O)c1ccccc1n3C)OCO2`, with 11%. As for `C[C@H]1CCC2[C@](C)(CO)[C@@H](O)CC[C@]2(C)[C@@]12CCC(CO)(CCO)O2` (stereo not given in full), the “activity change, negative = reduced viability” value is -1.2%.

As to `CC(C)=CC(=O)O`, the “activity change, negative = reduced viability” value is 2.74% [at 115 µM]. As to `CC1=CCC(C(C)C)C=C1` (stereo not given), the “activity change, negative = reduced viability” value was 0.739% [at 115 µM]. On to `C=C(C)[C@@H]1CC[C@]2(C(=O)O)CC[C@]3(C)C(CCC4[C@@]5(C)CC[C@H](O)C(C)(C)C5CC[C@]43C)C12` (stereo not given in full), for which the “activity change, negative = reduced viability” value is 2.98%.

As to `C[C@@H](O)CCCCn1c(=O)c2c(ncn2C)n(C)c1=O`, the “activity change, negative = reduced viability” value was -1.72%. Regarding `COc1c2c(nc3occc13)C(CC=C(C)C)(OC)C(=O)C=C2` (stereo not given), the “activity change, negative = reduced viability” value was -92.8%. Regarding `CC/C=C\CCCCCO`, the “activity change, negative = reduced viability” value was 2.49%. Regarding `C[C@H]1O[C@@H](n2cc(F)c(=O)[nH]c2=O)[C@H](O)[C@H]1O`, the “activity change, negative = reduced viability” value was -32.7%. Still for that read-out and setting: with `CC1=CC2OC3CC4OC(=O)C=CC=CC(=O)OCCC(C)C(O)C(=O)OCC2(CC1)C4(C)C31CO1` (stereo not given) the figure was -168%.

Turning to `C=CC(C)(O)CCC=C(C)C` (stereo not given), the “activity change, negative = reduced viability” value is 11.3%. Same read-out and setting: with `CC1=CCC[C@H]2[C@H](C1)C(=O)C[C@@H](C)[C@]2(C)CC/C(=C/CO)CO` the figure was 0.309%. Same read-out and setting: with `CC/C=C\C[C@H](O)/C=C/C=C\C/C=C\C/C=C\CCCC(=O)O` the figure was 19.4% [at 0.757 µM]. For the compound `CCn1c(-c2nonc2N)nc2cncc(CNC3CCNCC3)c21`, the Potency was 17.2 µM (active). Regarding `C=C(CO)CC1CC(O)[C@]2(C)OC3CC4OC5C[C@]6(C)O[C@]7(C)CCC8OC9C[C@]%10(C)OC%11C(C)=CC(=O)OC%11CC%10OC9C[C@@H](C)C8OC7CC6O[C@]5(C)C/C=C\C4OC3CC2O1` (stereo not given in full), the “activity change, negative = reduced viability” value was 10.3%.

With `C/C=C(\C)C(=O)O[C@H]1C[C@@]2(C)CCC(C(C)C)C2(O)CC[C@@]1(C)O` (stereo not given in full), the “activity change, negative = reduced viability” value was 8.25%. The same measure, in the same setting: with `O=C1C=C(O)c2c(O)cc(O)c(O)c2C1=O` the figure was -8.31%. The same measure, in the same setting: then `CCCC/C=C/C=C\C=O`, with -19.4% [at 115 µM]. Consider `CC1(C)CCC[C@]2(C)[C@H]3CC(=O)O[C@]3(C)CC[C@@H]12`, for which the “activity change, negative = reduced viability” value is -23.7%. For the compound `CC(C)=CCC/C(C)=C/CC/C(C)=C/CCC1(C)CCc2cc(O)ccc2O1` (stereo not given), the “activity change, negative = reduced viability” value was 13.1%. On the same count and under the same terms, then `CCC(C)c1nccnc1OC` (stereo not given), with 8.24% [at 115 µM]. On to `O=C(O)Cc1ccc(O)cc1`, for which the “activity change, negative = reduced viability” value was 29.3%.

Take `CS(=O)(=O)N1CCN(Cc2cc3nc(-c4cccc5[nH]ncc45)nc(N4CCOCC4)c3s2)CC1`: the Potency is 0.968 µM (active). Turning to `CC1(C)C2CC1[C@@](C)(O)[C@H](O)C2` (stereo not given in full), the “activity change, negative = reduced viability” value was 0.316%. On the same count and under the same terms, then `OC(CC(O)c1ccccc1)c1ccccc1` (stereo not given), with 8.43%.

As to `CO[C@H]1[C@@H]2C=CO[C@@H](O[C@H]3O[C@@H](CO)[C@H](O)[C@@H](O)[C@@H]3O)[C@@H]2[C@@]2(CO)O[C@@H]12`, the “activity change, negative = reduced viability” value is 13.8%.

Take `CC1=C(/C=C/C(C)=C/C=C/C(C)=C/C=C/C=C(C)/C=C/C=C(\C)C=O)C(C)(C)CCC1`: the “activity change, negative = reduced viability” value is 1.91%.

For the origin of these results see PubChem BioAssay (NCATS).
